Six1-Eya2 inh: Six1/Eya2 interaction inhibition; Q15475+O00167; AlphaScreen GST-Six1/His-Eya2 binding, biochemical; hits give low values; activity change, % (no concentration beside the values); 0.56% of 360,000 active; AID 651725; in the data active means activity change below about -65%; inconclusive means mostly about -30% to -63%; further: on the % scale 0 is the no-effect control and ±100 the full control effect
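Compounds are tested against tagged Six1 and Eya2 proteins bridged by glutathione donor and nickel acceptor beads; after a one-hour incubation at 37 °C without light, AlphaScreen emission is recorded.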
CtBP-E1A inh: inhibitors of CtBP/E1A interaction; activity change, % (no concentration beside the values); AlphaScreen GST-E1A/His-CtBP binding, 1536-well; hits give low values; AID 651724; 0.49% of 340,000 active; in the data active means activity change below about -65%; inconclusive means mostly about -30% to -63%; further: on the % scale 0 is the no-effect control and ±100 the full control effect
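AlphaScreen with 125 nM GST-E1A and 125 nM His-CtBP (5X stocks) in Tris pH 8.0, 300 mM NaCl, BSA, Tween 20, TCEP. Compounds preincubated 2 h at 37 deg C, then glutathione donor/nickel acceptor beads added for 1 h at 37 deg C in dark.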
G9a inh: blocks human histone lysine methyltransferase G9a | Q96KQ7 | G9a H3K9 monomethylation, AlphaScreen, 2 h | Potency, µM (top dose mostly 102 µM), without a hit: at the highest dose activity, negative = inhibition, actives largely listed as inhibitors | 8.8% of 350,000 active; further: potency means the concentration at half of the fitted maximal effect; on the % scale 0 is the no-effect control and ±100 the full control effect; nearly all actives have a fitted effect of over 75% in size
Target sequence (Q96KQ7 913-1193 limits assumed): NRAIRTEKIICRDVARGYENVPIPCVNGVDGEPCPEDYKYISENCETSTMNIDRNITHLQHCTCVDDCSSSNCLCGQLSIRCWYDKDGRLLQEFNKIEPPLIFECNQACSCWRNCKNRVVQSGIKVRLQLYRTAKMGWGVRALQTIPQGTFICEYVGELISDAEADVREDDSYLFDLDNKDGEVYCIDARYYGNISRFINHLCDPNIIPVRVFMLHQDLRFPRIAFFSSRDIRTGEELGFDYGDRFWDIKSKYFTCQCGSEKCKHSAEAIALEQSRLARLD
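G9a (20 nM) preincubated 15 min RT with compounds, then 500 nM biotinylated H3K9 peptide and 20 uM SAM added; 2 h RT reaction. Monomethyl-H3K9 product detected by AlphaScreen with anti-H3K9me1 antibody, streptavidin donor and anti-rabbit IgG acceptor beads.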
HP1b binding inh: inhibitors of HP1-beta chromodomain binding to methylated histone tails | P83916 | AlphaScreen HP1-beta / biotin-H3K9me3 peptide binding | Potency, µM (top dose mostly 114 µM), for inactives: top-dose activity change, negative = inhibition, usual class: inhibitors | 0.56% of 390,000 active | AID 540317; further: potency means the concentration at half of the fitted maximal effect; nearly all actives have a fitted effect of over 70% in size
Target sequence (P83916 whole entry, looked up): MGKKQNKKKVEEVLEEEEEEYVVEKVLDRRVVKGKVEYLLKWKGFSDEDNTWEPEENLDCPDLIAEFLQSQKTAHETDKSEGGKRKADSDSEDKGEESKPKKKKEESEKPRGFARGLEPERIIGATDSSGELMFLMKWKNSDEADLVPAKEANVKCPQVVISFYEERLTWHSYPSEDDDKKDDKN
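HP1-beta protein (50 nM final) preincubated 30 min at room temperature with biotinylated H3(1-18)K9me3 peptide (50 nM) in PBS pH 7.4, 0.01% Tween-20, then compound added for 30 min. AlphaScreen streptavidin donor/nickel chelate acceptor beads (10 ug/mL final), 30 min dark, luminescence read.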
BAZ2B inh: inhibitors of human BAZ2B bromodomain | Q9UIF8 | AlphaScreen BAZ2B-H3K14Ac peptide displacement | Potency, µM (doses to about 114 µM), without a hit: at the highest dose activity change, negative = inhibition, most hits filed as inhibitors | 4.4% of 360,000 active | AID 504333; further: potency means the concentration at half of the fitted maximal effect; on the % scale 0 is the no-effect control and ±100 the full control effect; nearly all actives have a fitted effect of over 60% in size
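BAZ2B (50 nM) with biotin-H3(5-23)K14Ac peptide (50 nM) in PBS pH 7.4, 0.01% Tween-20, preformed 30 min, then compound 30 min at room temperature; top concentration 110uM. AlphaScreen streptavidin donor/nickel chelate acceptor beads (10 ug/mL final), 20 min dark, signal read.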
JMJD2A Tudor: blocks the human JMJD2A Tudor domain | O75164 | AlphaScreen JMJD2A-Tudor / H3K4me3 peptide binding | Potency, µM (series often up to 114 µM), for inactives: top-dose activity change, negative = inhibition, most hits filed as inhibitors | 4.4% of 390,000 active | AID 504339; further: potency means the concentration at half of the fitted maximal effect; on the % scale 0 is the no-effect control and ±100 the full control effect; nearly all actives have a fitted effect of over 50% in size
The depositor's hits bear a star; ? = inconclusive; · = no result shown; [ ] = another dose, or the depositor's remark. Only some compounds are listed: those with a hit (about 10% of all), similar ones and a draw of the others. Unless noted, the call rests on the fitted dose curve; in most records, active means well fitted inhibition curve with a large enough effect; inconclusive means small, poorly fitted or top-dose-only effect; inactive means no such curve, though single readings can be large or run the other way.

SMILES	Six1-Eya2 inh	CtBP-E1A inh	G9a inh	HP1b binding inh	BAZ2B inh	JMJD2A Tudor
C/C(=N\NC(=O)Cc1ccc(O)cc1)c1cccnc1	24.2	6.5	?	67.3%	-19.3%	-10.3%
CCCn1nnc(NC(=S)NC(=O)Cc2ccccc2)n1	-2.2	1.5	31.6µM*	22.0%	-1.4%	-1.4%
Cc1cc(Cl)ccc1NC(=O)CCC(=O)N/N=C/c1cc([N+](=O)[O-])ccc1O	?	-26.3	-0.7%	28.4%	6.0%	0.7%
COc1ccc(N2CCN(c3nc(NCCc4ccc(OC)c(OC)c4)nc(OC)n3)CC2)cc1	?	?	11.2µM*	?	39.8µM*	25.1µM*
Cc1[nH]c2ccccc2c1C(=O)COC(=O)C1CC(=O)N(Cc2ccco2)C1 (configuration not stated)	-8.3	-9.9	?	5.2%	-37.6%	-27.1%
CC(C)C(=O)NC(c1ccc(Cl)cc1Cl)c1ccc2cccnc2c1O (configuration not stated)	-14.3	·	43.8%[0.501 µM]	34.0%	?	-14.3%
CCOC(=O)c1sc2nc3n(c(=O)c2c1C)CCC(C)CC3 (configuration not stated)	3.9	6.6	10µM*	-10.1%	10.9%	-13.5%
Cn1c(N)c(C(=O)CSc2nnc(-c3cccs3)n2C2CC2)c(=O)[nH]c1=O	-9.1	-4.2	50.1µM*	18.7%	4.1%	-11.0%
CCCOc1ccc(C2C(=O)N(C3CCCCC3)CC(=O)N2CCCOCC)cc1OC (configuration not stated)	-0.4	-1.1	7.94µM*	35.8%	5.1%	8.5%
Oc1ccc(N=Cc2ccc(-c3cccs3)s2)cc1	-19.4	?	?	?	?	35.5µM*
Cc1cc(-c2nnc(CCC(=O)N(C)C(C)c3cccs3)o2)no1 (configuration not stated)	6.4	1.6	-8.7%	38.0%	-18.8%	-0.7%
N#Cc1nc(NCC(F)F)c2ncn(-c3cccc(Cl)c3)c2n1	·	·	·	·	·	-3.4%
Cc1c(Cl)cccc1NC(=O)CCn1nc(C)c2c(C)n(-c3ccccc3)nc2c1=O	·	·	-0.5%[59 µM]	42.1%	1.4%	-0.3%
CNC(=O)c1sc(=S)n(-c2ccc(OC)cc2)c1N	10.5	0.0	5.3%	13.1%	-32.5%	-15.4%
Cc1cccc(N/N=C/c2ccc(C)s2)c1	-15.1	-23.3	?	-7.8%	?	?
Cc1cc(C)c(C)c(N=Nc2nc3ccccc3n2C)c1C	-3.1	-4.6	11.2µM*	12.6µM*	7.94µM*	11.2µM*
Cc1cccc(CS(=O)(=O)c2nnc([C@H](Cc3ccccc3)NC(=O)OC(C)(C)C)o2)c1	0.8	6.5	10µM*	66.8%	3.5%	-3.8%
Cc1cc(N2CCCC2)ccc1/C=C1\NC(=S)N(C)C1=O	?	-24.4	·	?	?	22.4µM*
CCc1ccc(S(=O)(=O)N2CCCC(N3CCN(c4ccc(OC)cc4)CC3)C2)cc1 (configuration not stated)	?	6.2	39.8µM*	?	14.1µM*	39.8µM*
CC(=O)c1sc(Nc2cccc3ccccc23)nc1C	-5.1	-10.2	·	4.4%	·	-31.9%
Cc1ccc(S(=O)(=O)N2CC(O)CC2C(=O)OCc2nc3sc(C)c(C)c3c(=O)[nH]2)cc1 (configuration not stated)	0.8	7.3	3.98µM*	27.0%	-1.6%	0.4%
O=C(O)C1Cc2[nH]cnc2C(c2ccccc2O)N1 (configuration not stated)	?	?	16.9%[59 µM]	18.3%	0.0%	89.1µM*
O=C(NCC1CCCO1)/C(=C\c1ccccc1)NC(=O)c1ccccc1 (configuration not stated)	5.7	5.1	·	-3.5%	-7.7%	-12.7%
O=C(NCc1ccc(F)cc1)c1cc2ccccc2o1	-1.8	2.7	79.4µM*	40.3%	-9.3%	0.7%
Cc1ccc(S(=O)(=O)N2CCN(c3nc(-c4cccs4)nc4cccnc34)CC2)cc1	·	·	·	21.4%	·	-24.8%
SMILES	Six1-Eya2 inh	CtBP-E1A inh	G9a inh	HP1b binding inh	BAZ2B inh	JMJD2A Tudor
Cc1cc(-c2nnc3n2N=C(c2ccc(-c4ccccc4)cc2)CS3)n[nH]1	-72.0*	-68.5*	?	0.7%	-35.1%	-18.5%[11.4 µM]
Cc1cc(C)c2c(CC(=O)Nc3ccc(S(=O)(=O)Nc4nc(C)cc(C)n4)cc3)coc2c1	·	·	14.1µM*	19.8%	-32.0%	-35.1%
CCCCCCn1c(=O)c(C(=O)N/N=C/c2cccc(F)c2)c(O)c2ccccc21	2.6	1.3	56.5%[59 µM]	47.3%	2.2%	-6.2%
CC1(C)Cc2c(c(N3CCOCC3)nc3sc4c(NCc5ccccc5)nnnc4c23)CS1	-2.6	-1.0	-46.2%[59 µM]	1.6%	-22.3%	-9.9%
O=[N+]([O-])c1nn(-c2ccc3c(c2)OCCO3)n(O)c1=Nc1ccccc1	-28.5	0.2	?	-34.1%	39.8µM*	44.7µM*
Cc1ccc(C(=O)CC(C(=O)O)P(=O)(c2ccccc2)c2ccccc2)cc1 (configuration not stated)	3.1	-2.1	70.8µM*	4.6%	-26.4%	-21.0%
CCc1cccc(Nc2c([N+](=O)[O-])cc(C(=O)N3CC(=O)Nc4ccccc43)cc2[N+](=O)[O-])c1	-8.9	·	25.1µM*	?	10µM*	?
Cc1ccc(NC(=S)Nc2ccc3[nH]c(=O)[nH]c3c2)cc1	-1.6	-2.7	50.1µM*	-14.7%	-20.9%	-6.6%[11.4 µM]
COc1ccccc1/C=C/CN1CCSCC1	-6.7	0.5	31.6µM*	?	56.2µM*	6.31µM*
CC(=O)c1ccc(Nc2ccc(-c3ccccc3C)nn2)cc1	?	?	·	10.2%	79.4µM*	-31.6%
CCOc1ccc(-c2nc(SCC(=O)NCCOC)c(-c3ccc(OC)c(OC)c3)[nH]2)cc1	·	·	-22.7%[59 µM]	-10.6%	?	-28.8%
Cc1ccc(C)c(Nc2nc(N)c3ccccc3n2)c1	1.5	-1.9	50.1µM*	22.6%	-22.5%	-7.0%
CCOC(=O)c1c(C)[nH]c(CCC(=O)NCc2cccc(OC)c2)c1C	·	·	-1.6%[59 µM]	8.1%[57 µM]	3.6%	-29.9%
C=CCn1c(CNC(=O)c2ccco2)nnc1SCC(=O)c1ccc(F)cc1	-3.9	3.7	?	17.4%	0.9%	-8.4%
O=C(COC(=O)c1cn(-c2ccccc2)nc1-c1ccccc1)c1ccc([N+](=O)[O-])cc1	·	·	2.51µM*	·	?	·
O=C(Cc1ncc(C(F)(F)F)cc1Cl)N1CCN(c2ccc(F)cc2)CC1	-2.7	-4.8	-10.6%	-1.3%	-4.2%	-21.6%
O=C1NC[C@@H](CCCCN2C[C@H](Cc3ccc(O)cc3)N(Cc3ccccc3)C(=O)C2=O)N(CC2CCCCC2)C1=O	-2.8	-2.4	·	·	·	·
Cc1ccc(NC(=O)COC(=O)/C=C/c2ccc(Br)o2)cc1S(=O)(=O)N(C)C	-10.2	2.4	?	18.3%	?	-20.5%
O=[N+]([O-])c1ccccc1N/N=C/c1cc2ccccc2nc1Cl	-24.8	-18.2	50.1µM*	0.7%	?	?
CC1CC(=O)C2=C(C1)Nc1nc3ccccc3n1C2c1cccnc1 (configuration not stated)	-15.8	-11.3	·	24.1%	-5.0%	-13.7%
CC(=O)N1CCN(S(=O)(=O)c2cccc(C(=O)N3CCN(S(=O)(=O)c4c(C)c(C)cc(C)c4C)CC3)c2)CC1	-1.8	0.0	·	·	·	·
CCN(CCCNc1ncnc2nc[nH]c12)c1cccc(C)c1	-16.3	-1.5	17.8µM*	-19.2%	50.1µM*	39.8µM*
Cc1cc(C)cc(C(=O)NCC(=O)OCC(=O)c2cc(C)n(CC(F)(F)F)c2C)c1	9.6	0.0	-8.0%	56.5%	-16.6%	-4.9%
Cn1c(SCC(=O)c2ccc3c(c2)OCO3)nnc1C1COc2ccccc2O1 (configuration not stated)	2.8	2.3	?	37.1%	5.6%	50.1µM*

Screening data from PubChem.
